According to PubChem BioAssay (EPA / NIEHS):
Where “and” joins values, the source holds several entries; their conditions need not be identical. Equal entries are not always repeated. More than one record can exist for a structure, and the calls need not agree. Calls of active or inactive are those of the source. Rule for the calls: active = hit-call score of the fitted dose curve at least 0.9, where 1 is the maximum; inactive = score below 0.9.

Columns and labels:
[1] = ATG_EGR_CIS: Attagene CIS-FACTORIAL HepG2 Assay for human Early Growth Response 1 (EGR1) (AID 2282938); conditions: HepG2 Attagene CIS-FACTORIAL EGR reporter mRNA; actives raise or lower the signal
Procedure, shortened: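 Endogenous TF activity in HepG2 liver cells was gauged through cis-promoter reporter constructs transiently transfected. After 24 h dosing, reporter mRNA was quantified by RT-PCR and capillary electrophoresis, and curves fitted in both directions versus DMSO.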

[2] = ATG_M_19_CIS: Attagene CIS-FACTORIAL HepG2 Assay for M19 Transcription Factor (Internal Marker) (AID 2282939); conditions: HepG2 Attagene CIS-FACTORIAL M19 internal marker reporter; actives raise or lower the signal
Procedure, shortened: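 HepG2 cells transiently transfected with cis-regulated multiple reporter transcription units were dosed for 24 h; reporter mRNA was quantified by RT-PCR, 6-FAM primer-extension labelling, HpaI digestion and capillary electrophoresis, with bidirectional fitting against DMSO baseline.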

[3] = ATG_Ets_CIS: Attagene CIS-FACTORIAL HepG2 Assay for human Erythroblast Transformation Specific (ETS) (AID 2282941); conditions: HepG2 ETS cis-reporter transcription; AC50: actives raise or lower the signal unless noted; outcome: actives raise or lower the signal unless noted
Procedure, shortened: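 Steps: transfect HepG2 with multiple reporter units; treat compound 24 h; isolate RNA, DNase-treat, reverse-transcribe; PCR-amplify, label with 6-FAM, digest with HpaI; separate by capillary electrophoresis. Activity fitted both directions versus DMSO.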

[4] = target: Hepatocyte nuclear factor 3-beta (Homo sapiens) (UniProt Q9Y261); assay: ATG_FoxA2_CIS: Attagene CIS-FACTORIAL HepG2 Assay for human Forkhead box A2 (FOXA2) (AID 2282942); conditions: HepG2 cis-reporter transcription factor activity, 24 h; actives raise or lower the signal
Procedure, shortened: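 Endogenous transcription factor activity was read in HepG2 cells carrying transiently transfected cis-promoter reporter units. After 24 h dosing, reporter mRNA was quantified by RT-PCR and capillary electrophoresis, and values fitted bidirectionally versus DMSO.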

[5] = ATG_FoxO_CIS: Attagene CIS-FACTORIAL HepG2 Assay for human Forkhead box O (FoxO) (AID 2282943); conditions: HepG2 Attagene cis-reporter, FoxO element, mRNA; actives raise or lower the signal
Procedure, shortened: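 24 h chemical exposure, HepG2 with transient cis-MRTU transfection. RNA extraction, oligo(dT) RT, reporter-specific PCR, primer-extension labelling, HpaI digestion, CE fragment analysis; bidirectional fit, DMSO baseline.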

[6] = ATG_GATA_CIS: Attagene CIS-FACTORIAL HepG2 Assay for human GATA Binding Protein (AID 2282944); conditions: HepG2 GATA cis-element reporter, Attagene multiplex mRNA; actives raise or lower the signal
Procedure, shortened: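 HepG2 cells transiently transfected with multiplexed cis-element reporter units reflecting endogenous transcription factor activity; reporter mRNA measured after 24 h dosing by RT-PCR, 6-FAM labeling, HpaI digestion and capillary electrophoresis. Bidirectional fitting versus DMSO baseline.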

[7] = ATG_GLI_CIS: Attagene CIS-FACTORIAL HepG2 Assay for human Zinc Finger Protein GLI1 (AID 2282945); conditions: HepG2, Attagene cis-factorial reporter mRNA, GLI element; actives raise or lower the signal
Procedure, shortened: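 HepG2 cells transiently transfected with cis-promoter multiplexed reporter units report endogenous transcription factor activity. After 24 h chemical exposure, reporter mRNA was quantified by RT-PCR, 6-FAM labelling, HpaI digestion and capillary electrophoresis, with bidirectional fitting against DMSO.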

[8] = target: Bile acid receptor (Homo sapiens) (UniProt Q96RI1); assay: ATG_IR1_CIS: Attagene CIS-FACTORIAL HepG2 Assay for human Nuclear Receptor Subfamily 1 Group H Member 4 (NR1H4), IR1 submotif (AID 2282946); conditions: IR1 reporter transcription, actives raise or lower the signal
Procedure, shortened: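 Transient MRTU transfection, HepG2; 24 h dosing; RNA → RT-PCR → 6-FAM primer extension → HpaI digest → capillary electrophoresis fluorescence. Gain/loss of signal fitted relative to DMSO.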

[9] = ATG_GRE_CIS: Attagene CIS-FACTORIAL HepG2 Assay for human Glucocorticoid Response Elements (GRE) (AID 2282947); conditions: HepG2 GRE cis-reporter, Attagene multiplex mRNA; AC50: actives raise or lower the signal unless noted; outcome: actives raise or lower the signal unless noted
Procedure, shortened: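 Following 24 h chemical exposure of transiently transfected HepG2 cells, total RNA was reverse-transcribed and reporter cDNA amplified, fluorescently labelled and sized by capillary electrophoresis. Signal gain or loss was fitted relative to DMSO vehicle.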

[10] = ATG_ERE_CIS: Attagene CIS-FACTORIAL HepG2 Assay for Estrogen Response Element (ERE) (AID 2282940); conditions: HepG2 ERE cis-reporter, Attagene RNA transcript; actives raise or lower the signal
Procedure, shortened: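 HepG2 cells transiently transfected with cis-promoter-driven multiplexed reporter transcription units report endogenous TF activity. After 24 h compound exposure, reporter mRNA is quantified by RT-PCR with capillary electrophoresis fluorescence; bidirectional fitting versus DMSO baseline.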

Measured: AC50

Chain of Bile acid receptor (Homo sapiens) (Q96RI1 whole entry, looked up): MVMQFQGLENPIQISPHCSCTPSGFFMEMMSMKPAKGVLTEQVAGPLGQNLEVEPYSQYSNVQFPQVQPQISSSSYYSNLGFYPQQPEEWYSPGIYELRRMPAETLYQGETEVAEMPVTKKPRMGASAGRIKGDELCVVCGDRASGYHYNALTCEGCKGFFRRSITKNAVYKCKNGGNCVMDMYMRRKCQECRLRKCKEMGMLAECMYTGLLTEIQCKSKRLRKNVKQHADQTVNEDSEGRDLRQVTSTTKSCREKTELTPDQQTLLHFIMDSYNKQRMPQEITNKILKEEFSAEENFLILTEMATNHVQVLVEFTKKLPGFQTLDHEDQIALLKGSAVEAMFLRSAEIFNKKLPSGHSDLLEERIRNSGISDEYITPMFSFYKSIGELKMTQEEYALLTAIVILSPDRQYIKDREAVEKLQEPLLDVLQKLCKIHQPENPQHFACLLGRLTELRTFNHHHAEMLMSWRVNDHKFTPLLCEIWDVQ
Chain of Hepatocyte nuclear factor 3-beta (Homo sapiens) (Q9Y261 whole entry, looked up): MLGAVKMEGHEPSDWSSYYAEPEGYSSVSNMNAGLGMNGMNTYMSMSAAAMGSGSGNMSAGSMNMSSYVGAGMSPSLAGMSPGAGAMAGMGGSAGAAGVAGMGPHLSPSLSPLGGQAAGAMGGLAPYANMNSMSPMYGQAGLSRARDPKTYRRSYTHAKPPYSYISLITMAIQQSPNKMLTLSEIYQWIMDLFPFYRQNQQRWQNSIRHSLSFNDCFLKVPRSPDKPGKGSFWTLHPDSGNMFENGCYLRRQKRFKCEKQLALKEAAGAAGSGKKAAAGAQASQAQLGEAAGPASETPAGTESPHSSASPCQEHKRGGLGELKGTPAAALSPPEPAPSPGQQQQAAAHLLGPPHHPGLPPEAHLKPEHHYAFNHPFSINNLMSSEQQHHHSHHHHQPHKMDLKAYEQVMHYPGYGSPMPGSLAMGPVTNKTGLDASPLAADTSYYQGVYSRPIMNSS

Cc1ccc(C)c(S(=O)(=O)O)c1
not listed: [8] | [9] | [10]
inactive: all other assays above

CC(=O)Nc1ccc(O)cc1
not listed: [8] | [9] | [10]
inactive: all other assays above

OCC(CO)(CBr)CBr
not listed: [10]
inactive: all other assays above

Nc1cc(Cl)c(-c2cc(Cl)c(N)cc2Cl)cc1Cl
not listed: [9] | [10]
inactive: all other assays above

CCC(C)c1ccccc1O (stereo unspecified)
not listed: [8] | [9] | [10]
inactive: all other assays above

CC(=O)CC(C)C
not listed: [9] | [10]
inactive: all other assays above

CN(C)c1ccc(C(=C2C=CC(=[N+](C)C)C=C2)c2ccccc2)cc1
active: [1] 1.46 µM and 1.85 µM | [3] 10.1 µM | [4] 1.51 µM | [8] 1.28 µM
inactive: [2] | [3] | [4] | [5] | [6] | [8] | [9]

CCCCCc1ccc(O)cc1
not listed: [10]
inactive: all other assays above

Cc1ccc(S(=O)(=O)O)cc1
not listed: [8] | [9] | [10]
inactive: all other assays above

OCCN1CN(CCO)CN(CCO)C1
active: [1] 173 µM | [7] 162 µM
not listed: [10]
inactive: all other assays above

Nc1ccc(O)c(C(=O)O)c1
not listed: [9] | [10]
inactive: all other assays above

CCCCC=O
not listed: [10]
inactive: all other assays above

Clc1ccc2c(Cl)ccnc2c1
not listed: [10]
inactive: all other assays above

CN(CCO)S(=O)(=O)C(F)(F)C(F)(F)C(F)(F)C(F)(F)C(F)(F)C(F)(F)C(F)(F)C(F)(F)F
not listed: [10]
inactive: all other assays above

NCc1cccc(CN)c1
not listed: [5] | [7] | [9]
inactive: all other assays above

Cc1[nH]nc2c1N=C(c1ccccc1Cl)c1cc([N+](=O)[O-])ccc1N2
active: [8] 2.08 µM
not listed: [9] | [10]
inactive: all other assays above

O=c1cc(-c2ccccc2)oc2ccc3ccccc3c12
not listed: [8] | [9] | [10]
inactive: all other assays above

CCCCCCc1ccc(N)cc1
active: [10] 5.06 µM
not listed: [5] | [7] | [8]
inactive: all other assays above

CCCCc1ccc2ccccc2c1S(=O)(=O)O
not listed: [10]
inactive: all other assays above

O=S(=O)(O)c1ccccc1
not listed: [10]
inactive: all other assays above

OCC1CCC(CO)CC1 (stereo unspecified)
active: [10] 23.2 µM
not listed: [5] | [7] | [8]
inactive: all other assays above

Brc1ccc(Oc2ccc(Br)cc2Br)cc1
not listed: [10]
inactive: all other assays above

CCCCCCCCC1CCC(=O)O1 (stereo unspecified)
not listed: [5] | [7]
inactive: all other assays above

CCCCCCCCCCCC(=O)O
not listed: [8] | [9] | [10]
inactive: all other assays above

CCCCCCC(C)(C)C(=O)O
active: [1] 130 µM
not listed: [10]
inactive: all other assays above

Nc1ccn([C@@H]2O[C@H](CO)[C@@H](O)C2O)c(=O)n1 (stereo partly specified)
not listed: [10]
inactive: all other assays above

CC(C)(C)c1ccc(CCC=O)cc1
inactive: [1] | [2] | [3] | [4] | [5] | [6]

CC(=O)Nc1ccc(S(N)(=O)=O)cc1
not listed: [10]
inactive: all other assays above

O=C1NS(=O)(=O)c2ccccc21
not listed: [8] | [9] | [10]
inactive: all other assays above

CN(Cc1cnc2nc(N)nc(N)c2n1)c1ccc(C(=O)N[C@@H](CCC(=O)O)C(=O)O)cc1
not listed: [5] | [9] | [10]
inactive: all other assays above

CC(C)(O)C(=O)c1ccccc1
not listed: [5] | [7] | [10]
inactive: all other assays above

C[C@]12CC[C@@H]3c4ccc(O)cc4CC[C@H]3[C@@H]1C[C@@H](O)[C@@H]2O
not listed: [7] | [8] | [10]
inactive: all other assays above
